Bioassay records (PubChem)
The list is not random: actives were taken first. Their share in the collection is about 2.8%.
TGFb inhibitor – inhibitors of TGF-b signaling. HepG2 CAGA-GFP TGF-b/SMAD3 reporter, GFP fluorescence, 18 h; TGF-beta stimulated, 500 pg/mL final. Potency, µM (doses to about 46.1 µM), for inactives: at the highest dose activity, negative = inhibition, actives largely listed as inhibitors. hit rate 1.2% among 410,000; note: % is set by controls: 0 for no effect and ±100 for the full control effect; nearly all actives have a fitted effect of over 65% in size
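Cell-based qHTS in HEPG2 carrying a CAGA-GFP Smad reporter; compounds added before 500 pg/mL final TGF-beta, 18 h incubation at 37 degrees C, GFP fluorescence quantified per cell by imaging cytometry.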
ATXN viability – viability counter-screen for ATXN expression inhibitors. S2 cells (HEK-293 line with an ATXN2-luciferase reporter) viability, CellTiter-Fluor protease fluorescence, 24 h. Potency, µM (series often up to 56.7 µM), hits mostly cytotoxic. hit rate 0.49% among 400,000. AID 651635; note: nearly all actives have a fitted effect of over 40% in size
HTT ATP protect – Huntington cell model cytoprotection by ATP luminescence; hit rate 0.14% among 230,000; PC12 HTT-Q103 induced, cytoprotection, ATP luminescence, 40 h; Potency, µM (top dose mostly 56.4 µM), for inactives: cytoprotection (ATP increase), actives largely listed as activators; note: % of control where 0% means no effect; nearly all actives have a fitted effect of over 45% in size
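PC12 cells with ecdysone-inducible HTT exon 1 Q103-GFP, induced with 100 nM tebufenozide and co-treated with library compounds in a dose series (1536-well, 1500 cells/well). Cytoprotection read as ATP content by ATPlite luminescence.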
HepG2 viability – HepG2 cytotoxicity, counter-screen for TGF-b inhibitors; AID 588856; Potency, µM (highest dose often 46.1 µM), for the others: at the top dose activity change, negative = cytotoxicity, usual class: cytotoxic; hit rate 0.76% among 410,000; HepG2 CAGA-GFP viability, ATP luminescence, 18 h
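HepG2 CAGA-GFP cells (1000/well, DMEM with 1% FBS) received compound, then TGF-beta at 500 pg/mL final, and were incubated 18 hours at 37 degrees C. Viability was read by CellTiter-Glo luminescence. Media-only wells were set as complete cell-killing and DMSO as no toxicity.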
ATXN2 expr inh – inhibitors of ATXN2 expression. HEK-293 ATXN2-luciferase reporter, luminescence, 24 h. Potency, µM (doses to about 57 µM), without a hit: top-dose activity change, negative = inhibition, usual class: inhibitors. hit rate 0.72% among 360,000. AID 1745845; note: % is set by controls: 0 for no effect and ±100 for the full control effect; nearly all actives have a fitted effect of over 55% in size
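ATXN2-luciferase reporter cells (luciferase flanked by upstream and downstream ATXN2 gene portions) were treated 24 h at 37 °C with compounds at up to 57 uM. SteadyGlo luminescence gave expression; GF-AFC fluorescence gave viability.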
HttQ103 aggreg – mutant huntingtin aggregation inhibition. hit rate 1.1% among 220,000. PC12 HttQ103-GFP aggregates, Acumen cytometry, 40 h. Potency, µM (doses to about 46.1 µM), for the others: at the highest dose activity change, negative = inhibition, usual class: inhibitors; note: % is set by controls: 0 for no effect and ±100 for the full control effect; nearly all actives have a fitted effect of over 60% in size
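PC12 cells with ecdysone-inducible HTT exon1 Q103-GFP, induced by 100 nM tebufenozide, given compounds in a concentration series. GFP aggregates (1–25 um, 6 SD above background) counted in lysates by laser-scanning cytometry, 488 nm excitation.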
Starred values were filed as active, the others as inactive; [ ] = dose if it differs, or a comment. Calls come from the whole dose curve; as a rule, active = well fitted curve in the direction sought with a large enough effect; inconclusive = small, poorly fitted or top-dose-only effect, or another doubt; inactive = no such curve, though single readings can be large; an effect the other way counts as inactive or inconclusive. Potency is the fitted concentration of half-maximal effect.

How did COc1ccc(C(=O)Nc2ncnc3nc[nH]c23)cc1 do in these assays?
TGFb inhibitor: -4.3%; HepG2 viability: 4.9%

Results for C/C(=N\NC1=NCCN1)c1ccc(N)c([N+](=O)[O-])c1 ?
TGFb inhibitor: 1.1%; ATXN viability: inactive; HTT ATP protect: -7.2%[10 µM]; HepG2 viability: -0.6%; ATXN2 expr inh: 9.8%; HttQ103 aggreg: 13.3%[9.22 µM]

How did COC(=O)C1[C@H]2SC(C)(C)C(C(=O)OC)N2C(=O)N1Cc1ccccc1 (stereo partly drawn) do in these assays?
TGFb inhibitor: -27.4%; HepG2 viability: -7.3%

How did O=C(CSCc1ccc(C(=O)O)cc1)Nc1ccccc1 do in these assays?
TGFb inhibitor: 0.1%; ATXN viability: inactive; HTT ATP protect: inconclusive; HepG2 viability: -16.0%; ATXN2 expr inh: 2.7%; HttQ103 aggreg: 29.4%[9.22 µM]

Results for COc1cc(NC(=O)c2ccccc2Cl)c2ncccc2c1 ?
TGFb inhibitor: inconclusive; ATXN viability: inactive; HepG2 viability: -29.1%; ATXN2 expr inh: -15.9%

Results for CN(CCCCCNC(=O)/C=N/O)Cc1ccccc1 ?
HTT ATP protect: 6.9%[10 µM]; HttQ103 aggreg: -2.5%

Results for COc1cc(OC)c2cc(C(=O)N/N=C/c3cccc(OC)c3O)[nH]c2c1 ?
TGFb inhibitor: inconclusive; ATXN viability: inconclusive; HTT ATP protect: -37.1%[10 µM]; HepG2 viability: -21.7%; ATXN2 expr inh: 3.16µM*; HttQ103 aggreg: -40.9%[9.22 µM]

Results for C/C(=N\Nc1nc(C)cc(C)n1)c1ccc(N2CCOCC2)cc1 ?
TGFb inhibitor: inconclusive; ATXN viability: inconclusive; HTT ATP protect: 3.4%[10 µM]; HepG2 viability: -42.5%; ATXN2 expr inh: -32.2%; HttQ103 aggreg: 11.2µM*

What do the screens show for `Cc1ccc(S(=O)(=O)CC(CN2CCOCC2)N2CCOCC2)cc1` (stereo not drawn)?
TGFb inhibitor: -12.4%; ATXN viability: inactive; HepG2 viability: 60.5%; ATXN2 expr inh: -29.4%[11.3 µM]

How did COc1c[nH]n(C2CCCCC2)c(=O)c1=O do in these assays?
TGFb inhibitor: -19.0%; ATXN viability: 22.4µM*; HTT ATP protect: 3.1%; HepG2 viability: 11.5%; ATXN2 expr inh: 0.0%; HttQ103 aggreg: -11.8%

What do the screens show for `CC(=O)O[C@H]1C(=O)[C@@]2(C)[C@H]([C@H](OC(=O)c3ccccc3)[C@]3(O)C[C@H](OC(=O)[C@H](O)C(NC(=O)c4ccccc4)c4ccccc4)C(C)=C1C3(C)C)[C@]1(OC(C)=O)CO[C@@H]1C[C@@H]2O` (stereo partly drawn)?
TGFb inhibitor: inconclusive; ATXN viability: inconclusive; HTT ATP protect: -59.9%[10 µM]; HepG2 viability: -9.1%; ATXN2 expr inh: -25.0%; HttQ103 aggreg: -22.1%[9.22 µM]

What do the screens show for `CC12CCC(C(=O)Nc3ccc(Br)cn3)(OC1=O)C2(C)C` (stereo not drawn)?
TGFb inhibitor: 0.0%; ATXN viability: inactive; HTT ATP protect: 1.8%[10 µM]; HepG2 viability: 4.47µM*; ATXN2 expr inh: -13.4%; HttQ103 aggreg: -0.6%[9.22 µM]

What do the screens show for `CC1(Cc2ccccc2Cl)C(=O)Nc2ccc(OC(F)(F)F)cc21` (stereo not drawn)?
TGFb inhibitor: 11.2µM*; ATXN viability: inconclusive; HepG2 viability: -90.4%; ATXN2 expr inh: inconclusive

What do the screens show for `COc1cc(/C=N/OCC(=O)NC2CCCCC2)ccc1OCc1ccccc1`?
TGFb inhibitor: -9.9%; ATXN viability: inactive; HepG2 viability: -19.1%; ATXN2 expr inh: 19.8%; HttQ103 aggreg: 7.3%

What do the screens show for `COc1ccc(Nc2nc(N)c(C(=O)c3ccc(OC)cc3)s2)cc1`?
TGFb inhibitor: 12.6µM*; ATXN viability: inconclusive; HepG2 viability: -153.4%; ATXN2 expr inh: inconclusive

How did CCCOc1ccc(Cn2cnc3ccccc32)cc1 do in these assays?
TGFb inhibitor: 0.0%; ATXN viability: inactive; HTT ATP protect: -8.7%; HepG2 viability: -50.4%; ATXN2 expr inh: -13.9%; HttQ103 aggreg: 25.1µM*

Results for Nc1nc(N)c2nc(-c3cccc(O)c3)c(-c3cccc(O)c3)nc2n1 ?
ATXN2 expr inh: 24.3µM*

How did O=C(Cc1ccc(-c2ccccc2)cc1)NO do in these assays?
TGFb inhibitor: 2.1%; HepG2 viability: -2.9%

Results for O=S(=O)(O)CCSSCCS(=O)(=O)O ?
ATXN2 expr inh: 6.5%

Results for O=C1CC(Sc2nnnn2-c2ccccc2)C(=O)N1c1cccc(Cl)c1 (stereo not drawn) ?
TGFb inhibitor: inconclusive; ATXN viability: inconclusive; HTT ATP protect: 25.8%[10 µM]; HepG2 viability: -96.7%; ATXN2 expr inh: inconclusive; HttQ103 aggreg: 22.4µM*

Results for CN1CCN(c2ccccc2NC(=O)Cc2cn(C)c3ccccc23)CC1 ?
TGFb inhibitor: 1.5%; ATXN viability: inactive; HTT ATP protect: -53.5%; HepG2 viability: -0.4%; ATXN2 expr inh: -10.0%; HttQ103 aggreg: 25.1µM*

How did O=C(Nc1ccc(S(=O)(=O)N2CCOCC2)cc1)c1ccco1 do in these assays?
TGFb inhibitor: -6.4%; ATXN viability: inactive; HTT ATP protect: -7.3%[0.074 µM]; HepG2 viability: -1.0%; ATXN2 expr inh: 0.5%; HttQ103 aggreg: -7.4%

What do the screens show for `COc1ccc(NS(=O)(=O)c2ccc3c(c2)[C@H]2C=CC[C@H]2[C@@H](c2ccc(C(=O)O)cc2)N3)cc1`?
TGFb inhibitor: 10.5%; ATXN viability: inactive; HepG2 viability: 4.9%; ATXN2 expr inh: 1.2%

What do the screens show for `CC(NC(=O)C1CC1)c1nnc2n1CCN(Cc1cccc(F)c1F)CC2` (stereo not drawn)?
ATXN viability: inactive

Results for Cc1ccc(-c2c3c(nc4sc(C(N)=O)c(N)c24)CCCC3)o1 ?
TGFb inhibitor: inconclusive; ATXN viability: inactive; HepG2 viability: -1.3%; ATXN2 expr inh: -6.5%; HttQ103 aggreg: -16.0%

Results for CCn1c(=O)c(C(=O)Nc2ccsc2C(=O)OC)c(O)c2ccccc21 ?
HTT ATP protect: inconclusive; HttQ103 aggreg: 7.08µM*

Results for [O-]/[N+](=N\O)c1ccccc1 ?
HTT ATP protect: -1.6%

Results for C/C(=N\NC(=O)c1c(Cl)cnn1C)c1ccc(NC(=O)c2ccncc2)cc1 ?
TGFb inhibitor: 4.0%; ATXN viability: inactive; HTT ATP protect: -23.7%[10 µM]; HepG2 viability: 10µM*; ATXN2 expr inh: -21.6%; HttQ103 aggreg: -8.7%

How did CN1C2CCC1/C(=C\c1ccccc1)C(=O)/C2=C\c1ccccc1 do in these assays?
TGFb inhibitor: 0.3%; ATXN viability: inconclusive; HTT ATP protect: -85.5%; HepG2 viability: -24.7%; ATXN2 expr inh: 25.1µM*; HttQ103 aggreg: -8.0%

How did Cc1ccc(-c2nc(=Nc3ccccc3)sn2-c2ccccc2)cc1 do in these assays?
TGFb inhibitor: 3.55µM*; HepG2 viability: 4.47µM*
